Rows were chosen to be rich in hits. Some 3.5% of all compounds tested hit in one or more screens of this group.
BoNT-A LC inh2: BoNT/A light chain protease inhibitors, primary screen, biochemical, flow cytometry, MLPCN library. actives 0.17% (n = 360,000). inhibition, % at 10 µM. multiplex microsphere protease substrate cleavage; note: plate controls were buffer without enzyme for full effect and enzyme alone for no effect
Autofluor counter: counter-screen for toxin protease inhibitors: compound fluorescence. compound autofluorescence counterscreen, microsphere flow cytometry; active compounds read high. fluorescence intensity (test concentration not listed). actives 3.1% (n = 360,000). AID 624483; in the data active = fluorescence intensity above about 16000; inconclusive = no clear call, values can overlap the other calls
Anthrax LF inh2: Bacillus anthracis LF protease inhibitors, primary screen, biochemical, multiplex microsphere, MLPCN library; Lethal factor (Bacillus anthracis), P15917; multiplex microsphere protease cleavage assay; inhibition, % at 10 µM; actives 0.12% (n = 360,000); AID 588501, 2011; note: plate controls were buffer without enzyme for full effect and enzyme alone for no effect
Target sequence (P15917 whole entry, looked up): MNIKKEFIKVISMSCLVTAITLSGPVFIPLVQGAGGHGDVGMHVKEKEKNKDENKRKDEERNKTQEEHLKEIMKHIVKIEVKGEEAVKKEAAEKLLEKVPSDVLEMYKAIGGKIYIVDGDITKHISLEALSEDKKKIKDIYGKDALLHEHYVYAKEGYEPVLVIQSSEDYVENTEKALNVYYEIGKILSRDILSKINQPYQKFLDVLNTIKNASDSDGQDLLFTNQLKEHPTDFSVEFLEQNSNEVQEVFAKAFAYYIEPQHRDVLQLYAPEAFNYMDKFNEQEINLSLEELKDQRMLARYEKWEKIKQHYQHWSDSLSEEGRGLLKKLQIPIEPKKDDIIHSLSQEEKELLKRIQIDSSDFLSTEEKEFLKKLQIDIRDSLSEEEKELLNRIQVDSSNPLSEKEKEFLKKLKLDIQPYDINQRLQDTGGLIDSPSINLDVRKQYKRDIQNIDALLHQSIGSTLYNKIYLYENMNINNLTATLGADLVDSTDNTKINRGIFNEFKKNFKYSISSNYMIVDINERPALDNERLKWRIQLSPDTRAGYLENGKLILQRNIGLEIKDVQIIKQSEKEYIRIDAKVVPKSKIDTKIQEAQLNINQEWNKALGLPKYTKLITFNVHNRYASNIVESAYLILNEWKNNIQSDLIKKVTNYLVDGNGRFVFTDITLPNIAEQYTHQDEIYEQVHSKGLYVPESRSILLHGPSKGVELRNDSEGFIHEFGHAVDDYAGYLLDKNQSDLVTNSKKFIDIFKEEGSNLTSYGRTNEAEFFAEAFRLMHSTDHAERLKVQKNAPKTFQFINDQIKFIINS
BoNT-F LC inh: BoNT/F light chain protease inhibitors, primary screen, biochemical, flow cytometry, MLPCN library; inhibition, % at 10 µM; actives 0.22% (n = 360,000); Multiplex microsphere protease cleavage assay; in the data active = inhibition above about 35%, passing the limit was not always enough; inconclusive = no clear call, values can overlap the other calls; note: plate controls were buffer without enzyme for full effect and enzyme alone for no effect
Active calls of the source: *. Cut-off read from the data, not from the text of the source, unless noted: active = inhibition above about 30%; inconclusive = no clear call, values can overlap the other calls; inactive = below that.

What do the screens show for `CC(=O)n1nc(-c2ccccc2)nc1NCc1ccc(F)cc1`?
BoNT-A LC inh2: -1; Autofluor counter: 4540; Anthrax LF inh2: -7; BoNT-F LC inh: -3

How did CC(C)(C)n1ncc2c(=O)n(Cc3ccc(Cl)cc3Cl)cnc21 do in these assays?
BoNT-A LC inh2: 0; Autofluor counter: 2480; Anthrax LF inh2: 2; BoNT-F LC inh: 2

What do the screens show for `Cc1c(NC(=O)CN2CCCc3ccccc32)c(=O)n(-c2ccccc2)n1C`?
BoNT-A LC inh2: inconclusive; Autofluor counter: 22099*; Anthrax LF inh2: -2; BoNT-F LC inh: -3

What do the screens show for `COc1cccc(C(=O)N2CCC(CCC(=O)Nc3cccc(C)c3)CC2)c1`?
BoNT-A LC inh2: 1; Autofluor counter: 5728; Anthrax LF inh2: 0; BoNT-F LC inh: 3

What do the screens show for `O=C1O[C@@H](c2ccccc2)C[C@@H](O)C(=O)CCCc2ccccc21`?
BoNT-A LC inh2: 0; Autofluor counter: 5898; Anthrax LF inh2: -2; BoNT-F LC inh: 5

What do the screens show for `CC12CN3CC(C)(CN(C1)C3c1cccs1)C2O` (stereo not drawn)?
BoNT-A LC inh2: -3; Autofluor counter: 17129*; Anthrax LF inh2: -4; BoNT-F LC inh: -7

What do the screens show for `COCCN1CCn2c(nc3cc(NC(=O)Cn4nc(C)c5ccccc5c4=O)ccc32)C1`?
BoNT-A LC inh2: 1; Autofluor counter: 4333; Anthrax LF inh2: -5; BoNT-F LC inh: inconclusive

How did C=CCNC(=S)NNC(=O)Cn1c(-c2ccccc2)cc(=O)n2ncnc12 do in these assays?
BoNT-A LC inh2: -3; Autofluor counter: 3880; Anthrax LF inh2: 32*; BoNT-F LC inh: inconclusive

What do the screens show for `Cc1ccc(S(=O)(=O)N2CCN(C(=O)CNC(=O)c3sc4ccccc4c3Cl)CC2)cc1`?
BoNT-A LC inh2: 4; Autofluor counter: 4190; Anthrax LF inh2: 3; BoNT-F LC inh: 13

Results for Cc1ccc(S(=O)(=O)N(CC(=O)NC2CC2)c2ccc(C)c(Cl)c2)cc1 ?
BoNT-A LC inh2: -2; Autofluor counter: 5804; Anthrax LF inh2: -3; BoNT-F LC inh: -4

Results for O=C(COC(=O)CCN=C1NS(=O)(=O)c2ccccc21)NNC(=O)c1ccc(Cl)cc1 ?
BoNT-A LC inh2: 0; Autofluor counter: 8582; Anthrax LF inh2: -9; BoNT-F LC inh: 1

What do the screens show for `C=CCNc1cc(C(F)(F)F)nc(-c2ccccn2)n1`?
BoNT-A LC inh2: 1; Autofluor counter: 19805*; Anthrax LF inh2: -1; BoNT-F LC inh: 1

How did CC1(C)NC(C)(C)C(O)(C(N)=O)C1=O (stereo not drawn) do in these assays?
BoNT-A LC inh2: -2; Autofluor counter: 23198*; Anthrax LF inh2: -2; BoNT-F LC inh: -1

Results for Cc1nn(CCc2n[nH]c(=S)n2C2CCCCC2)c(C)c1Br ?
BoNT-A LC inh2: -9; Autofluor counter: 26154*; Anthrax LF inh2: -3; BoNT-F LC inh: -7

What do the screens show for `O=c1c(-c2nnc(SCc3ccc(Cl)cc3Cl)o2)cccn1Cc1ccccc1`?
BoNT-A LC inh2: inconclusive; Autofluor counter: 22041*; Anthrax LF inh2: 0; BoNT-F LC inh: -1

How did CC(C)N1CCC(C)(C(=O)Nc2cc(-c3ccccc3)nn2C)C1 (stereo not drawn) do in these assays?
BoNT-A LC inh2: 0; Autofluor counter: 3766; Anthrax LF inh2: 5; BoNT-F LC inh: -1

Results for CS(=O)(=O)Nc1ccc(S(=O)(=O)N2CCCCCC2)cc1 ?
BoNT-A LC inh2: 0; Autofluor counter: 5224; Anthrax LF inh2: 1; BoNT-F LC inh: -4

How did COc1cccc(-c2nnn(CCC(=O)O)n2)c1 do in these assays?
BoNT-A LC inh2: inconclusive; Autofluor counter: 19600*; Anthrax LF inh2: 1; BoNT-F LC inh: 3

Results for Cn1c(=O)c2c(nc(SCCCO)n2Cc2ccccc2Cl)n(C)c1=O ?
BoNT-A LC inh2: 1; Autofluor counter: 16181*; Anthrax LF inh2: -2; BoNT-F LC inh: 2

Results for O=C(CNC(=O)c1cccc([N+](=O)[O-])c1)NC1CCCc2ccccc21 (stereo not drawn) ?
BoNT-A LC inh2: -1; Autofluor counter: 9077; Anthrax LF inh2: -6; BoNT-F LC inh: -4

Results for CCCOc1ccc2c(=O)c(N3C(=O)c4ccccc4C3=O)c(C)oc2c1 ?
BoNT-A LC inh2: 0; Autofluor counter: 20166*; Anthrax LF inh2: -4; BoNT-F LC inh: -1

What do the screens show for `COc1ccc(C2N(C(=O)CN3CCOCC3)CCN2S(=O)(=O)c2ccccc2)cc1` (stereo not drawn)?
BoNT-A LC inh2: inconclusive; Autofluor counter: 22919*; Anthrax LF inh2: -4; BoNT-F LC inh: -4

How did O=C(Nc1c(-c2ccccc2)nc2ccccn12)c1ccco1 do in these assays?
BoNT-A LC inh2: inconclusive; Autofluor counter: 22214*; Anthrax LF inh2: 1; BoNT-F LC inh: 0

Results for Cc1cccc(NC(=O)CSc2nnc([C@@H](N)Cc3ccccc3)o2)c1C ?
BoNT-A LC inh2: 1; Autofluor counter: 9722; Anthrax LF inh2: -7; BoNT-F LC inh: 1

What do the screens show for `COc1ccc(/C=C/C(=O)c2ccc(Cl)cc2)c(OC)c1`?
BoNT-A LC inh2: 4; Autofluor counter: 18548*; Anthrax LF inh2: 0; BoNT-F LC inh: 1

What do the screens show for `Cc1nc2ccccc2c(=O)n1-c1nccs1`?
BoNT-A LC inh2: 0; Autofluor counter: 5741; Anthrax LF inh2: -2; BoNT-F LC inh: 7

What do the screens show for `CCC(=O)N1CCc2cc(S(=O)(=O)NCCC(=O)N3CCc4ccccc4C3)ccc21`?
BoNT-A LC inh2: 0; Autofluor counter: 10223; Anthrax LF inh2: -4; BoNT-F LC inh: 3

Results for Cc1nn(-c2cc(N3CCCCC3)ccc2N)c(=O)c2ccccc12 ?
BoNT-A LC inh2: inconclusive; Autofluor counter: 20582*; Anthrax LF inh2: 0; BoNT-F LC inh: 0

How did Cc1ccnc(N2CCC(C(=O)NCc3ccc4c(c3)OCO4)CC2)n1 do in these assays?
BoNT-A LC inh2: inconclusive; Autofluor counter: 20911*; Anthrax LF inh2: 0; BoNT-F LC inh: 4

Results for O=C(Nc1ccc(NS(=O)(=O)c2ccccc2)cc1)c1ccc(Cl)cc1 ?
BoNT-A LC inh2: -6; Autofluor counter: 5541; Anthrax LF inh2: -3; BoNT-F LC inh: -7

What do the screens show for `Fc1ccc(CNc2ccc(CNc3ncn[nH]3)cc2)cc1`?
BoNT-A LC inh2: 6; Autofluor counter: 21380*; Anthrax LF inh2: -4; BoNT-F LC inh: 4

Results for O=C(Nc1ncn[nH]1)c1ccc(Cl)c(S(=O)(=O)N2CCCCCC2)c1 ?
BoNT-A LC inh2: -1; Autofluor counter: 16856*; Anthrax LF inh2: 3; BoNT-F LC inh: 0

Results for Cc1ccc(S(=O)(=O)CCC(=O)Nc2nnc(-c3cccs3)o2)cc1 ?
BoNT-A LC inh2: -2; Autofluor counter: 5087; Anthrax LF inh2: -4; BoNT-F LC inh: -7

What do the screens show for `CCOC(=O)C1CCN(C(=O)C2CCN(S(=O)(=O)N3CCC4(CC3)OCCO4)CC2)CC1`?
BoNT-A LC inh2: 0; Autofluor counter: 5771; Anthrax LF inh2: -5; BoNT-F LC inh: 2

What do the screens show for `COc1ccc(S(=O)(=O)N2CCCCC2)cc1NC(=O)C1CC1(Cl)Cl` (stereo not drawn)?
BoNT-A LC inh2: 0; Autofluor counter: 3855; Anthrax LF inh2: 4; BoNT-F LC inh: -2

How did COc1ccc(S(=O)(=O)N(C)CC(=O)Nc2cccc(C(C)=O)c2)cc1 do in these assays?
BoNT-A LC inh2: -1; Autofluor counter: 5628; Anthrax LF inh2: -8; BoNT-F LC inh: -4

Source: PubChem BioAssay
